JMJD2E inh: JMJD2E (human) inhibition | 1.6% of 230,000 active | Potency, µM (titrated, usually from 57.1 µM), most hits filed as inhibitors | AID 2147 | B2RXH2 | JMJD2E catalytic domain, FDH-coupled NADH fluorescence (FDH is formaldehyde dehydrogenase); further: nearly all actives have a fitted effect of over 50% in size
HPGD block: HPGD (human) dehydrogenase inhibition; purified HPGD, NADH fluorescence kinetic, PGE2 substrate; Potency, µM, most hits filed as inhibitors; 4.3% of 150,000 active
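NADH formation kinetics: reaction with 30 uM PGE2 and 1 mM NAD+ (final), 20 nM enzyme, Tris-HCl pH 8 with Tween 20, after 15 min compound preincubation at room temperature. Fluorescence change, last versus first of five reads.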
PNC assembly inh: blocks assembly of the perinucleolar compartment. activity change (PNC), negative = inhibition, % at 10 µM. AID 2417. 3.1% of 140,000 active. PC3M PTB-GFP, PNC prevalence imaging, 16 h; hits give low values;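 active means readout at or below -70, meaning at least 70% loss of cells showing the perinucleolar compartment, a nuclear body marking cancer cells; inconclusive means readout between -30 and a set limit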
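Read-out is percentage of cells bearing a perinucleolar compartment, from automated 20x imaging of fixed, Hoechst-stained PC3M PTB-GFP cells. Cells were seeded 4 h, then exposed 16 h to compound (23 nl of library stock) in duplicate plates.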
ALDH1A1 inh: ALDH1A1 (human) enzyme inhibition; Purified ALDH1A1, NADH fluorescence, propionaldehyde substrate; Potency, µM (doses to about 75.3 µM), usual class: inhibitors; 7.3% of 220,000 active
Target sequence (P00352 whole entry, looked up): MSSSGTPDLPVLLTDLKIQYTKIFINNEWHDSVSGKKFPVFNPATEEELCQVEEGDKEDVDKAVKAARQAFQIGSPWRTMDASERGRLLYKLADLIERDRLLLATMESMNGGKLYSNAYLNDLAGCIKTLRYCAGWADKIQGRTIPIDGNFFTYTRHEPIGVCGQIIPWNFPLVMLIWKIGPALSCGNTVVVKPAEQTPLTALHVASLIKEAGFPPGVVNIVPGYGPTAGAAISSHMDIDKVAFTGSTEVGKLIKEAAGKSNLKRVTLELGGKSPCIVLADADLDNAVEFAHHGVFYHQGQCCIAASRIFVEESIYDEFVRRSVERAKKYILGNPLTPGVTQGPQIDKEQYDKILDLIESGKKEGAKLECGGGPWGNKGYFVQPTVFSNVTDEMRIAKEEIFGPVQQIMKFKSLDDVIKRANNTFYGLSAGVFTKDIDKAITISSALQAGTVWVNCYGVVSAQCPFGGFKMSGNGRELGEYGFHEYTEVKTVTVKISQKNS
A number is an active result; [ ] = remark or other dose. An excerpt weighted towards active compounds, which were near 11% of everything screened. Unless noted, the call rests on the fitted dose curve; in most records, active means well fitted inhibition curve with a large enough effect (not every such curve was filed as active); inconclusive means small, poorly fitted or top-dose-only effect, or another doubt; inactive means no such curve, though single readings can be large or run the other way.

For Cc1cc(C)nc(NS(=O)(=O)c2ccc(NC(=O)C3(c4ccccc4)CCCC3)cc2)n1 the results were JMJD2E inh inactive, PNC assembly inh -115 and ALDH1A1 inh inactive.
Screening CC1(C)CCC[C@]2(C)C3CC(=O)O[C@@]3(C)CC[C@H]12 (stereo not given in full) returned JMJD2E inh inactive, HPGD block inactive and ALDH1A1 inh 20µM.
For Cc1nc2c(-c3ccc(F)cc3)c(C)nn2c(C)c1CCC(=O)Nc1ccccc1F the results were JMJD2E inh inactive.
Screening COc1cccc(C(=O)Nc2c[nH]c(=O)[nH]c2=O)c1 returned JMJD2E inh inactive.
O=C1CSC(c2ccccn2)N1c1ccc(C(F)(F)F)cc1 (stereo not given) was read as JMJD2E inh inactive.
For COc1cccc(-c2nn3c(-c4cc(C)[nH]n4)nnc3s2)c1 the results were JMJD2E inh inactive, HPGD block inactive, PNC assembly inh inactive and ALDH1A1 inh inactive.
C=C(CC(=O)O)C(=O)O (tested in a mixture with another compound) was read as HPGD block inactive and ALDH1A1 inh inactive[13.5 µM].
COc1ccc(N=NC2=C(O)CC(C)(C)CC2=O)c(OC)c1 was read as JMJD2E inh inactive, HPGD block inactive, PNC assembly inh inactive and ALDH1A1 inh 0.28µM.
For CSc1ccccc1N=Cc1nc(-c2ccccc2)oc1O the results were JMJD2E inh inactive, HPGD block inconclusive, PNC assembly inh inactive and ALDH1A1 inh 5µM.
COc1ccc(OCc2nnc3n2N=C(c2ccc(OC)cc2)CS3)cc1 was read as JMJD2E inh inactive, HPGD block inactive, PNC assembly inh inactive and ALDH1A1 inh inconclusive.
For COC(=O)CSc1ccc(S(=O)(=O)N2CCC(C)CC2)cc1[N+](=O)[O-] the results were JMJD2E inh inactive, HPGD block inactive, PNC assembly inh -109 and ALDH1A1 inh inactive.
`NC(=O)C1(N2CCCCC2)CCN(CC(=O)Nc2ccccc2-c2ccccc2)CC1` gave JMJD2E inh inactive, HPGD block inactive, PNC assembly inh inconclusive and ALDH1A1 inh 4µM.
For Cc1ccc(C(=O)CSc2nnnn2-c2ccccc2)o1 the results were JMJD2E inh inactive and ALDH1A1 inh 3.5µM.
`O=C(/C=C/c1cccc(Cl)c1)Nn1c(-c2cccs2)nc2ccccc2c1=O` gave JMJD2E inh inconclusive, HPGD block inactive, PNC assembly inh inactive and ALDH1A1 inh inactive.
Screening COc1ccc(OC)c2[nH]c(=O)c(CCNC(C)=O)cc12 returned JMJD2E inh inactive, HPGD block inactive, PNC assembly inh inconclusive and ALDH1A1 inh inactive.
Screening COc1cccc(-c2nc(NCCNC(C)=O)c3ccccc3n2)c1 returned ALDH1A1 inh inactive.
Screening COC(=O)C1=C(C)N(Cc2ccccc2)C(=O)N[C@@H]1c1ccccc1 returned JMJD2E inh inactive, HPGD block inactive and ALDH1A1 inh inactive.
`Cc1ccc2nc(C(=O)N3CCc4c([nH]c5ccccc45)C3c3ccccn3)cn2c1` (stereo not given) gave JMJD2E inh inactive and ALDH1A1 inh inactive.
For S=c1[nH]nc(C2CC2c2ccc(Cl)cc2)n1-c1ccc(Cl)cc1 (stereo not given) the results were JMJD2E inh inactive, HPGD block 5µM, PNC assembly inh inactive and ALDH1A1 inh inactive.
COCCNC(=O)c1ccc2c(=O)n(Cc3ccco3)c(SCC(=O)NC3CCCC3)nc2c1 was read as JMJD2E inh inconclusive, HPGD block inactive, PNC assembly inh inactive and ALDH1A1 inh 7.94µM.
Cn1c(-c2sc3ccccc3c2Cl)n[nH]c1=S was read as JMJD2E inh inconclusive, HPGD block 20µM, PNC assembly inh inactive and ALDH1A1 inh inconclusive.
CC1CCCC(NC(=O)COC(=O)[C@@H](NC(=O)c2ccco2)C(C)C)C1C (stereo not given in full) was read as JMJD2E inh inactive and ALDH1A1 inh inconclusive.
For Cc1ccc(-c2cc(C(=O)Nc3cc(C)ccc3C)[nH]n2)c(O)c1 the results were JMJD2E inh inactive, HPGD block inactive, PNC assembly inh -84 and ALDH1A1 inh inactive.
Cc1ccc(S(=O)(=O)N(C(=O)c2ccco2)c2cc3sc(=O)oc3c3ccccc23)cc1 was read as JMJD2E inh 14.1µM, HPGD block inconclusive, PNC assembly inh inactive and ALDH1A1 inh 31.6µM.
Screening CN1CCc2nc(NC(=O)c3cccc(S(=O)(=O)N4CCc5ccccc54)c3)sc2C1 returned JMJD2E inh inactive, HPGD block inactive, PNC assembly inh inactive and ALDH1A1 inh 13µM.
Screening Cc1ccc(S(=O)(=O)N2CCC(C(=O)O)(c3ccccc3)CC2)cc1 returned HPGD block inactive and ALDH1A1 inh inactive[13.5 µM].
Screening CC1=C(C(=O)Nc2ccccc2)C2(CCCCC2)C(C#N)=C(SCC(N)=O)N1 returned JMJD2E inh inactive, HPGD block inactive, PNC assembly inh inactive and ALDH1A1 inh inactive.
For COc1ccccc1CNc1ncncc1-c1cccc(C#N)c1 the results were JMJD2E inh inactive, HPGD block inactive and ALDH1A1 inh inactive.
`O=c1c(C(c2ccc(O)cc2)c2c(O)nc3n(c2=O)CCCS3)c(O)nc2n1CCCS2` gave JMJD2E inh inactive, HPGD block inconclusive, PNC assembly inh inactive and ALDH1A1 inh inconclusive.
Screening Cc1cccc(C)c1N=C1SC(CC(=O)Nc2c(C)cccc2C)C(=O)N1CCc1ccccn1 (stereo not given) returned JMJD2E inh inactive, HPGD block inactive, PNC assembly inh -112 and ALDH1A1 inh inactive.
For OCCC1CN(Cc2ccon2)CCN1Cc1ccc(F)c(F)c1 (stereo not given) the results were JMJD2E inh inactive and ALDH1A1 inh inactive.
Screening CCCOc1ccc(/C(O)=C2\C(=O)C(=O)N(CCCOC)C23C(=O)N(C)c2ccccc23)cc1 (stereo not given) returned JMJD2E inh inactive, HPGD block inactive, PNC assembly inh -106 and ALDH1A1 inh inactive.
For CCCc1nnc(SCc2ccc(OC)cc2)n1N the results were JMJD2E inh inactive, HPGD block 18µM, PNC assembly inh inactive and ALDH1A1 inh inactive.
Screening Cc1ccc(C(=O)CSc2nsc(C)c2C#N)cc1 returned JMJD2E inh inactive, HPGD block 22.4µM, PNC assembly inh inactive and ALDH1A1 inh inconclusive.
For Cc1cccc(C)c1NC(=O)C(c1ccccc1)N1CCN(C(=O)c2ccco2)CC1 (stereo not given) the results were JMJD2E inh inactive, HPGD block inactive, PNC assembly inh inactive and ALDH1A1 inh 25µM.
Screening Cn1ncc(Br)c1C(=O)NC(=S)N1CCN(c2ccccn2)CC1 returned JMJD2E inh inactive, HPGD block inactive, PNC assembly inh inactive and ALDH1A1 inh inactive.
O=C(NC(=S)N1CCN(C(c2ccccc2)c2ccccc2)CC1)c1ccc(S(=O)(=O)N2CCOCC2)cc1 was read as JMJD2E inh inactive, HPGD block inactive, PNC assembly inh inactive and ALDH1A1 inh inactive.
`COc1ccc(CCn2c(C)c(C(C)=O)c(C(C)=O)c2C)cc1OC` gave JMJD2E inh inactive and ALDH1A1 inh inactive.
For COCCNC(=O)CC(c1ccccc1)c1ccccc1 the results were JMJD2E inh inactive, HPGD block 14µM, PNC assembly inh inactive and ALDH1A1 inh inactive.

Assay outcomes from PubChem BioAssay.
